Sampled rows, rich in hits. Any-hit rate of the full collection: about 19%.
IL1B secr inh = blocks inflammasome-driven IL-1 beta release; THP-1 LPS/ATP IL-1B secretion, AlphaLISA, 16 h; active compounds read low; activity change, % at 57.5 µM; hit rate 4.7% among 360,000; in the data active means activity change below about -50%; inconclusive means mostly about -30% to -49%
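Secreted IL-1B measured by AlphaLISA bead assay after 16 h compound exposure of THP-1 cells; compounds (final up to 57.5 uM) added 1 h before LPS (250 ng/mL) and ATP (1.25 mM) stimulation; lower signal means less secretion.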
DT40 TDP1 no CPT = qHTS for Inhibitors of human tyrosyl-DNA phosphodiesterase 1 (TDP1): qHTS in cells in absence of CPT. DT40 Tdp1-/- hTDP1 cells, no CPT, ATP luminescence, 48 h. Potency, µM (highest dose often 46.2 µM), actives largely listed as inhibitors. hit rate 15% among 420,000; further: nearly all actives have a fitted effect of over 55% in size
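Growth of hTDP1-complemented DT40 Tdp1-knockout cells is measured by ATP luminescence after at least 48 hr compound exposure at 37 °C, with DMSO substituting for the 20 nM CPT used in the parallel screen.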
HepG2 viability = counter-screen for TGF-b inhibitors: cytotoxicity in HepG2 cells; HepG2 CAGA-GFP viability, ATP luminescence, 18 h; Potency, µM (top dose mostly 46.1 µM), usual class: cytotoxic; hit rate 0.76% among 410,000
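HepG2 CAGA-GFP cells (1000/well, DMEM with 1% FBS) received compound, then TGF-beta at 500 pg/mL final, and were incubated 18 hours at 37 degrees C. Viability was read by CellTiter-Glo luminescence. Media-only wells were set as complete cell-killing and DMSO as no toxicity.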
S-ASM inh = human S-ASM enzyme inhibition; placental ASM, HMU-PC fluorogenic substrate, 60 min; P17405; hit rate 0.006% among 340,000; Potency, µM (highest dose often 57.5 µM), hits mostly inhibitors
Target sequence (P17405 47-631 limits assumed): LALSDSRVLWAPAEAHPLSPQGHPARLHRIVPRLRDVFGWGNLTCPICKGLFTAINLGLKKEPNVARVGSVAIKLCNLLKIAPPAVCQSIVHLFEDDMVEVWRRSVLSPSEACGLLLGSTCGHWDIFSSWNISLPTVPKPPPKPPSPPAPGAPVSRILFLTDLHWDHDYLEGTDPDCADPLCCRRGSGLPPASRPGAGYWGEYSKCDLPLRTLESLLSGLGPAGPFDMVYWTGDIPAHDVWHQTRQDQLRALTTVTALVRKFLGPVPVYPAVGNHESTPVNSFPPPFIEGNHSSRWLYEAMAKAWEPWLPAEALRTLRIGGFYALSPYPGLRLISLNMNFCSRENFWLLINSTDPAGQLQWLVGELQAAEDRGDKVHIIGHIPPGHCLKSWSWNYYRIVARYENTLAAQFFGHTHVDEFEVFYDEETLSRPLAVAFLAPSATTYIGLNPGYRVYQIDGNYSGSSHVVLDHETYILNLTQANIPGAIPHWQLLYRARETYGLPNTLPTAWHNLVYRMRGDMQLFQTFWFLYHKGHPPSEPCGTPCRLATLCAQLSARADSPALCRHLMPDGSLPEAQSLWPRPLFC
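Fluorogenic HMU-PC substrate (9 uM final) is turned over by placental ASM in 60 min at 37 C after a 10 min compound preincubation. Reaction ended by alkaline stop (pH 10), with fluorescence read at 386/447 nm.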
DT40 TDP1 CPT = growth inhibition of DT40 Tdp1-/-;hTDP1 cells with camptothecin (screen for TDP1 inhibitors). hit rate 12% among 420,000. AID 686979. chicken DT40 Tdp1-/-;hTDP1 cells + 20 nM CPT, ATP luminescence, 48 h. Potency, µM (titrated, usually from 46.2 µM), usual class: inhibitors; further: nearly all actives have a fitted effect of over 55% in size
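Chicken DT40 Tdp1-/- cells complemented with human TDP1, 400 cells/well, exposed to compounds plus 20 nM camptothecin for at least 48 h at 37 C; viability read as ATP content by CellTiter-Glo luminescence.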
TGFb inhibitor = TGF-b pathway inhibition | HepG2 CAGA-GFP TGF-b/SMAD3 reporter, GFP fluorescence, 18 h; TGF-beta stimulated, 500 pg/mL final | Potency, µM (doses to about 46.1 µM), actives largely listed as inhibitors | hit rate 1.2% among 410,000 | AID 588855; further: nearly all actives have a fitted effect of over 65% in size
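Per well, imaged GFP fluorescence of HEPG2 CAGA-GFP cells gives the signal; cells get compound, then TGF-beta (500 pg/mL final), 18 h at 37 degrees C; %Activity versus -TGF-beta and +DMSO controls.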
Hits are given with their value; ! = not active in a repeat. Unless noted, the call rests on the fitted dose curve; in most records, active means well fitted curve in the direction sought with a large enough effect; inconclusive means small, poorly fitted or top-dose-only effect, or another doubt; inactive means no such curve, though single readings can be large; an effect the other way counts as inactive or inconclusive.

Results for Cc1cc(NC(=O)C(C)Sc2nnc(NCc3ccco3)s2)no1 (stereo not given) ?
IL1B secr inh: inactive; DT40 TDP1 no CPT: inactive; HepG2 viability: inactive; S-ASM inh: inactive; DT40 TDP1 CPT: inactive; TGFb inhibitor: inconclusive

How did COc1cc(NC(=O)c2ccc(OC)c([N+](=O)[O-])c2)ccc1NC(=O)c1cccs1 do in these assays?
IL1B secr inh: inactive; DT40 TDP1 no CPT: inactive; HepG2 viability: inactive; S-ASM inh: inactive; DT40 TDP1 CPT: inactive; TGFb inhibitor: inconclusive

What do the screens show for `CCc1cccc(-n2nnc(-c3nc(-c4cccs4)no3)c2N)c1`?
DT40 TDP1 no CPT: inconclusive; HepG2 viability: inactive; DT40 TDP1 CPT: inconclusive; TGFb inhibitor: inactive

What do the screens show for `O=C(NCc1ccccc1)c1nn(-c2ccccc2)nc1CO`?
DT40 TDP1 no CPT: inconclusive; HepG2 viability: inactive; DT40 TDP1 CPT: inactive; TGFb inhibitor: inactive

What do the screens show for `CC(C)N(C(=O)CSc1nnc(-c2cc3ccccc3cc2O)n1Cc1ccco1)C(C)C`?
IL1B secr inh: inactive; DT40 TDP1 no CPT: 21µM; HepG2 viability: inactive; S-ASM inh: inactive; DT40 TDP1 CPT: 13µM; TGFb inhibitor: inconclusive

What do the screens show for `COc1ccc(-c2nc3ccccc3o2)cc1NC(=O)COc1ccc(C)cc1`?
DT40 TDP1 no CPT: inactive; HepG2 viability: inactive; DT40 TDP1 CPT: inconclusive; TGFb inhibitor: inactive

Results for Cc1ccc(NC(=O)COc2ccc3oc4c(c3c2)CCCC4)c(C)c1 ?
DT40 TDP1 no CPT: inconclusive; HepG2 viability: inactive; DT40 TDP1 CPT: inconclusive; TGFb inhibitor: inactive

Results for CC1(C)CC2CC(C)(CN2C(=S)Nc2ccccc2)C1 (stereo not given) ?
IL1B secr inh: inactive; DT40 TDP1 no CPT: inconclusive; HepG2 viability: inactive; S-ASM inh: inactive; DT40 TDP1 CPT: inconclusive; TGFb inhibitor: inactive

Results for COC(=O)Cc1[nH]nc2c1C(C1C=CCCC1)C(C#N)=C(N)O2 (stereo not given) ?
IL1B secr inh: -62; DT40 TDP1 no CPT: 26µM; HepG2 viability: inactive; S-ASM inh: inactive; DT40 TDP1 CPT: inconclusive; TGFb inhibitor: inactive

What do the screens show for `Cc1ccc(C(C)C)c(OCCNC(=O)c2ccccc2O)c1`?
IL1B secr inh: -81; DT40 TDP1 no CPT: 26µM; HepG2 viability: inactive; S-ASM inh: inactive; DT40 TDP1 CPT: 15µM; TGFb inhibitor: inconclusive

How did Cc1ccc(CNC(=O)c2c[nH]n3c(=O)c(Cc4ccc(Cl)cc4)c(C)nc23)cc1 do in these assays?
DT40 TDP1 no CPT: inconclusive; HepG2 viability: 13µM; DT40 TDP1 CPT: inconclusive; TGFb inhibitor: inconclusive

How did COc1ccc(Cc2noc(-c3ccc(C)cc3)n2)cc1 do in these assays?
IL1B secr inh: inactive; DT40 TDP1 no CPT: inactive; HepG2 viability: inactive; S-ASM inh: inactive; DT40 TDP1 CPT: inactive; TGFb inhibitor: inconclusive

Results for CCc1nc2c(OCc3c(C)noc3C)cccn2c1N(C)C(=O)c1ccccc1F ?
IL1B secr inh: inactive; DT40 TDP1 no CPT: inactive; HepG2 viability: inactive; DT40 TDP1 CPT: inactive; TGFb inhibitor: inactive

Results for COc1ccccc1NC(=O)CN1CCN(CC(=O)Nc2ccc(C)c(F)c2)CC1 ?
IL1B secr inh: inactive; DT40 TDP1 no CPT: 16.4µM; HepG2 viability: inactive; S-ASM inh: inactive; DT40 TDP1 CPT: 16.4µM; TGFb inhibitor: inactive

Results for COc1cccc(OCCOc2c(OC)cccc2OC)c1 ?
IL1B secr inh: -60; DT40 TDP1 no CPT: inconclusive; HepG2 viability: inactive; S-ASM inh: inactive; DT40 TDP1 CPT: inactive; TGFb inhibitor: inactive

How did CCN1/C(=C/C=C/c2oc3ccc4ccccc4c3[n+]2CC)Oc2ccc3ccccc3c21 do in these assays?
IL1B secr inh: inactive; DT40 TDP1 no CPT: 0.18µM; HepG2 viability: inactive; S-ASM inh: inactive; DT40 TDP1 CPT: 0.65µM; TGFb inhibitor: inactive

Results for COC(=O)C1CN(C(=O)COc2ccc(Cl)cc2C)c2ccccc2O1 (stereo not given) ?
IL1B secr inh: inactive; DT40 TDP1 no CPT: inactive; HepG2 viability: inactive; S-ASM inh: inactive; DT40 TDP1 CPT: inactive; TGFb inhibitor: inactive

How did Cc1ccc(S(=O)(=O)NC2CC2)cc1 do in these assays?
IL1B secr inh: inactive; DT40 TDP1 no CPT: inactive; HepG2 viability: inactive; S-ASM inh: inactive; DT40 TDP1 CPT: inactive; TGFb inhibitor: inactive

Results for Cn1cc(S(=O)(=O)N2CCCCC2)cc1C(=O)N1CCN(c2ccccc2F)CC1 ?
DT40 TDP1 no CPT: inconclusive; HepG2 viability: inactive; DT40 TDP1 CPT: inactive; TGFb inhibitor: inactive

How did CCCC1=C(C(=O)OCC)C(c2ccc(N(C)C)cc2)n2ncnc2N1 (stereo not given) do in these assays?
IL1B secr inh: inactive; DT40 TDP1 no CPT: 26µM; HepG2 viability: inactive; S-ASM inh: inactive; DT40 TDP1 CPT: inconclusive; TGFb inhibitor: inactive

How did CCC(=O)Nc1cc(Cl)ccc1N1CCN(C(=O)CC)CC1 do in these assays?
IL1B secr inh: inactive; DT40 TDP1 no CPT: inconclusive; HepG2 viability: inactive; S-ASM inh: inactive; DT40 TDP1 CPT: inactive; TGFb inhibitor: inactive

Results for CC(C)c1ccc(NC(=O)[C@H]2O[C@@H]3OC(C)(C)O[C@@H]3[C@H]3OC(C)(C)O[C@H]32)cc1 ?
DT40 TDP1 no CPT: 20.6µM; HepG2 viability: inactive; DT40 TDP1 CPT: 5.17µM; TGFb inhibitor: inconclusive

What do the screens show for `COc1ccc2nc(SCC(=O)Nc3ccc4c(c3)OCCO4)[nH]c2c1`?
IL1B secr inh: inactive; DT40 TDP1 no CPT: inactive; HepG2 viability: inactive; S-ASM inh: inactive; DT40 TDP1 CPT: inactive; TGFb inhibitor: inactive

Results for CC(C)CCn1c(=O)c2ccccc2n2c(CCl)nnc12 ?
DT40 TDP1 no CPT: 23µM; HepG2 viability: inactive; S-ASM inh: inactive; DT40 TDP1 CPT: inconclusive; TGFb inhibitor: inactive

Results for CC(C)Oc1ccc2c(=O)c(-c3ccccc3)coc2c1 ?
IL1B secr inh: inactive; DT40 TDP1 no CPT: 18µM!; HepG2 viability: inactive; S-ASM inh: inactive; DT40 TDP1 CPT: inconclusive; TGFb inhibitor: inactive

How did NC(=O)C1CCN(CC(=O)Nc2cc(S(=O)(=O)N3CCOCC3)ccc2N2CCCC2)CC1 do in these assays?
IL1B secr inh: inactive; DT40 TDP1 no CPT: inactive; HepG2 viability: inactive; S-ASM inh: inactive; DT40 TDP1 CPT: inactive; TGFb inhibitor: inactive

Compound activity deposited in PubChem by National Center for Advancing Translational Sciences (NCATS).
